This is a sample that favours compounds with a hit; in the whole collection about 6.6% have one here.
CSC inhib = cancer stem cell viability inhibitors, primary screen, luminescence; cancer stem cell-like cells viability; 300,000 tested, 1.1% active; inhibition, % at 7.5 µM; in the data active means inhibition above about 75%; tested in HMLE shEcad cells
GRIN3A LBD mod = binders of NR3A ligand-binding domain, primary screen, biophysical, differential scanning fluorimetry, uHTS; NR3A LBD differential scanning fluorimetry, Tm shift; 0% = protein alone, 100% = glycine-bound protein; Tm shift relative to glycine control, % at 25 µM; 340,000 tested, 2.5% active;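 active means melting temperature shift of at least 10% of the positive control shift, at one fixed dose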
Gli-Sufu block = Gli-Sufu pathway antagonists, primary screen, luciferase luminescence, Sufu-KO-LIGHT cells, uHTS; Sufu-KO-LIGHT fibroblasts, Gli luciferase reporter luminescence; inhibition, % at 5 µM; 340,000 tested, 0.74% active; AID 588413, 2011;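 active means inhibition above about 55%, limit read from the data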;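 further: 0% = DMSO-treated cells and 100% = wells with medium but no cells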
Mdm2-MdmX inh = inhibitors of human Mdm2-MdmX association, primary screen, cell-based, luminescence, split luciferase, SaOS-2, uHTS; SaOS-2 split-luciferase Mdm2/MdmX complementation; inhibition, % at 8 µM; 330,000 tested, 3% active; AID 485346, 2010;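 active means inhibition of at least 50% at 8 µM in the primary screen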
MPTP inh = mitochondrial permeability transition pore inhibitors, primary screen, biochemical, isolated mouse mitochondria, absorbance; Ca2+ swelling absorbance, 30 min; inhibition, % at 10 µM; 360,000 tested, 1.4% active;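 active means inhibition of 50% or more, scaled per plate between neutral and stimulator controls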;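 further: 0% = DMSO wells given calcium and 100% = 1 mM EGTA wells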
Beta cell apopt = inhibitors of cytokine-induced beta cell apoptosis, primary screen, luminescence | protection from apoptosis, % (no concentration beside the values) | AID 435005, 2010 | 300,000 tested, 0.8% active | INS-1E cytokine-induced death, ATP luminescence, 48 h; percent of positive-control rescue, neutral wells zero;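 active means Every replicate reaches about 75%, or at least half do and their mean reaches it too, limit read from the data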;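 further: 0% = cytokine-treated negative control wells and 100% = positive control rescue; higher means more ATP so stronger rescue from cytokine killing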
Mdm2-MdmX conf = Mdm2-MdmX complex disruptors, retested hits, confirmation, luminescence, single concentration; shares compounds with Mdm2-MdmX inh; Mdm2-MdmX binding, luminescent assay; inhibition, % at 8 µM; 10,000 tested, 55% active; AID 489028, 2010; in the data active means inhibition above about 40%
Full FLuc ctr = full-length luciferase signal inhibition, confirmation, counter-screen for Mdm2/MdmX interaction inhibitor project, cell-based, single concentration, SaOS-2; shares compounds with Mdm2-MdmX inh; SaOS-2 full-length luciferase counterscreen, luminescence; inhibition, % at 8 µM; 6,200 tested, 77% active;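 active means mean inhibition at 8 µM reaching about 37%, which flags the compound as non-specific, limit read from the data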;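 further: p53-null SaOS-2 cells with luciferase driven by a doxycycline-inducible promoter; compound on cells about two nights before reading with doxycycline added after day one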
The depositor's hits bear a star; · = no result given.

SMILES | CSC inhib | GRIN3A LBD mod | Gli-Sufu block | Mdm2-MdmX inh | MPTP inh | Beta cell apopt | Mdm2-MdmX conf | Full FLuc ctr
COc1ccc(S(=O)(=O)NCc2ccccn2)cc1NC(=O)c1ccccc1C | -6 | -1 | -7 | 52* | 1 | · | 71* | 63*
C=CCOC(=O)C1=C[C@@H](c2ccc3c(c2)OCO3)C[C@@H](OCc2ccc(CO)cc2)O1 | 1 | 0 | 1 | 1 | 0 | -6 | · | ·
COc1cc2c(=O)n(Cc3ccco3)c(=O)n(CC(=O)c3cccc(Br)c3)c2cc1OC | -4 | 0 | -1 | 50* | · | 19 | 25 | ·
COc1ccc(-c2cc(=O)[nH]c3ccccc23)cc1 | · | 2 | -17 | 58* | 0 | -2 | 23 | ·
CN1CCN(c2ccccc2NC(=S)NC(=O)c2cc3ccccc3o2)CC1 | 1 | -2 | 5 | 92* | -1 | -4 | 18 | ·
COC(=O)c1ccc(COc2cc(C)ccc2C)o1 | -2 | 7 | -15 | 6 | 1 | -4 | · | ·
Cc1cccc(OCC(=O)N2CCc3ccccc3C2)c1C | · | · | · | · | -1 | · | · | ·
O=C(CSc1ccc2c(c1)OCCO2)Nc1ccc(Br)cn1 | · | -7 | -11 | 64* | 2 | -5 | 19 | ·
CN(C)CCCNc1cc(-c2ccccc2)nc2cc(-c3cccc(F)c3)nn12 | 10 | -1 | · | 63* | 5 | 10 | 35 | 51*
COc1ccc(CCNC(=O)/C=C/c2ccc3ccccc3n2)cc1OC | 64 | -25 | 14 | 58* | 0 | · | 69* | 54*
O=C(CSc1nc(-c2ccccc2)c(-c2ccccc2)[nH]1)NCc1ccco1 | 56 | -3 | -1 | 53* | 1 | -5 | 56* | 73*
C/C(=N\NC(=O)c1ccccc1O)C1CC1 | -3 | 1 | -7 | 52* | 1 | 10 | 17 | ·
C[C@H](NC(=O)N1CCn2c1nc1ccccc12)C(=O)NCc1ccc2c(c1)OCO2 | -11 | 1 | -4 | 31 | 0 | · | · | ·
Cc1ccc(C(=O)Nc2nc(-c3ccccn3)cs2)o1 | 31 | 8 | -11 | 74* | 0 | 62 | 56* | 40*

Assay outcomes as filed in PubChem BioAssay.
